MARV entry inh: Marburg virus entry inhibition | Potency, µM (highest dose often 49.2 µM), actives largely listed as inhibitors | AID 720532 | actives 6.5% (n = 18,000) | Marburg virus pseudotype entry/binding inhibition, cell-based
LASV entry inh: inhibitors of Lassa virus binding or entry into cells | actives 4.1% (n = 18,000) | Potency, µM (series often up to 49.2 µM), hits mostly inhibitors | Lassa virus pseudotyped entry inhibition, cell-based qHTS | AID 720533
A number is an active result; - = inactive; ? = inconclusive; . = not tested or not shown; ! = repeats disagree; [ ] = dose if it differs, or a comment. Rows were chosen to be rich in hits. Some 8% of all compounds tested hit in one or more screens of this group. Calls come from the whole dose curve; tested in HEK293 cells.

SMILES	MARV entry inh	LASV entry inh
CC(=O)OC[C@H]1O[C@H](CC=NOC[C@@H](O)[C@H]2O[C@@H]3OC(C)(C)O[C@H]3[C@@H]2O)C=C[C@H]1OC(C)=O	?	-[8.59 µM]
CCCCC/C=C\C/C=C\C/C=C\C/C=C\CCCC(=O)NCCO	-	-
Cc1cc(=O)oc2cc(NC(=O)C(CCCCN)NC(=O)C(CC3CCCCC3)NC(=O)OCC3c4ccccc4-c4ccccc43)ccc12 (stereo unspecified)	-	-
C[C@H](N=C(NC#N)Nc1ccncc1)C(C)(C)C	-	-
CN1CCN(c2nc(-c3cccc(NS(C)(=O)=O)c3)nc3ccccc23)CC1	-	-
COc1cc(C/C=C/c2ccccc2)c(OC)cc1O	-	-
CC(=O)OC1CC(OC(C)=O)[C@]2(C)C(CC(OC(C)=O)[C@]3(C)C2CC[C@@]2(C)C(c4ccoc4)C(=O)C4O[C@]432)C1(C)C (stereo partly specified)	16µM	-
CN(CCc1ccc(Cl)c(Cl)c1)[C@H]1CCCC[C@H]1N1CCCC1	6.3µM	18µM
CN1CCN(CCc2ccc(Cl)c(Cl)c2)CC1	18µM!	?
CC(=O)c1ccc2c(c1)N(CCCN(C)C)c1ccccc1S2	?	-
CCN1\C(=C/C=C/C=C/c2sc3ccccc3[n+]2CC)Sc2ccccc21	7.1µM	11µM
C=CCOCCC=C1c2ccccc2[C@@H](OC)[C@@H]1C	-[8.59 µM]	-[8.59 µM]
CC(C)C[C@@H](NC(=O)OCC1c2ccccc2-c2ccccc21)C(=O)O	-	-
CCOC(=O)Nc1ccc2c(c1)N(C(=O)CCN1CCOCC1)c1ccccc1S2	-	-
CN1CC(O)C2=CC(=O)C(=O)C=C21 (stereo unspecified)	8.91µM	-
C[C@H]1[C@@H](c2ccccc2)Oc2c(Cl)cccc2S(=O)(=O)N1Cc1ccc(F)cc1	?	-
CCCCN(CCCC)Cc1cc(=O)oc2cc(C)cc(C)c12	-	-
CC(=O)C(=O)O	-	-
O=C1C=C2C(=CCOC2O)O1 (stereo unspecified)	1.1µM	3.2µM
COC1=C(C(=O)c2ccccc2)C(=O)[C@@]2(CC=C(C)C)CC(C#N)C[C@@]1(CC=C(C)C)C2=O (stereo partly specified)	-[8.59 µM]	?
CN(C/C=C/c1ccccc1)Cc1cccc2ccccc12	-	-
Cc1cc2c(c(-c3cnccn3)c1)OC(CNC(=O)c1cc(Cl)ccc1F)C2 (stereo unspecified)	25µM	-
CC(=O)[C@H](CC(C)C)NC(=O)[C@@H](CC(C)C)NC(=O)[C@H](CC(C)C)NC(=O)OCc1ccccc1	-	0.316µM
CCCSc1cc(OC)c(CCN)cc1OC	22.4µM	?
COc1ccc(S[C@@H]2C[C@@H](C(=O)Nc3ccc4nccnc4c3)N(C3Cc4ccccc4C3)C2)cc1	-	3.2µM
SMILES	MARV entry inh	LASV entry inh
CCn1c(-c2nonc2N)nc2c(C#CCN)ncc(OCCCN)c21	?	-
Cc1cccc(C(=O)N2CCC(=O)N([C@H](COCc3ccccc3)Cc3ccccc3)CC2)c1	-	?
CC[C@@H](C(=O)[C@@H](C)[C@@H](O)[C@H](C)CCc1ccc(C)c(O)c1C(=O)O)C1O[C@](CC)(C2CC[C@](O)(CC)[C@H](C)O2)C[C@@H]1C (stereo partly specified)	?	7.1µM
CNC(=O)C[C@H]1C(=O)N(CCc2ccccc2)C[C@@H]1CSC	-	-
CC(=O)N[C@H]1C(O[C@@H]2O[C@H](C[C@@H](O)[C@H]3O[C@@H](N4CCC(=O)NC4=O)[C@H](O)[C@@H]3O)[C@H](O)[C@H](O)[C@H]2NC(=O)/C=C/CCCCCCCCCCC(C)C)OC(CO)[C@@H](O)[C@@H]1O (stereo partly specified)	4.5µM	?
CC(=O)O[C@H]1C[C@H](O[C@H]2[C@@H](O)C[C@H](O[C@H]3[C@@H](O)C[C@H](OC4CC[C@@]5(C)[C@H](CC[C@@H]6[C@@H]5CC[C@]5(C)[C@@H](C7=CC(=O)OC7)CC[C@]65O)C4)O[C@@H]3C)O[C@@H]2C)O[C@H](C)[C@H]1O[C@@H]1O[C@H](CO)[C@@H](O)[C@H](O)[C@H]1O (stereo partly specified)	5.6µM	25µM
COc1ccc(F)c(CN2CCOc3ccc(CN4CCC(Oc5cccnc5)CC4)cc3C2)c1	?	-
O=C1NC2CCCCN2C12CCN(CCCN1c3ccccc3CCc3ccc(Cl)cc31)CC2 (stereo unspecified)	7.08µM	28.2µM
CC(C)(C)OC(=O)N1CC[C@H]1COc1cnc[c]([Sn]([CH3])([CH3])[CH3])c1	-[8.59 µM]	-[8.59 µM]
C=CC1=C2C=C(C3CC3)N(Cc3ccccc3)C=C2C(=O)C(C)(OC(=O)c2ccco2)C1=O (stereo unspecified)	-[8.59 µM]	-[8.59 µM]
c1ncc(CCCC2CCNCC2)[nH]1	-	-
COc1cc(C2CC(=O)Oc3cc(C)c(Cl)cc32)cc(OC)c1OC (stereo unspecified)	-	-
Cc1ccc(/C=C2/CNC/C(=C\c3ccc(C)cc3)C2=O)cc1	3.5µM	11µM
COC(=O)/C(=C1\OC(=O)C(c2ccccc2)C1=O)c1ccccc1 (stereo unspecified)	-	-
C[C@@H]1CCCN1[C@H]1C[S+](=O)([O-])N[C@H]1COCc1ccccc1	-	.
CCn1c(-c2cccc(OC)c2)nc2cc(NC(C)=O)cc(C(=O)N3CCC[C@H]3C(=O)OC)c21	-	-
NS(=O)(=O)c1ccc(-c2ccc3c(NC(=O)C4CC4)n[nH]c3c2)cc1	-	-
COc1ccc2cc1Oc1ccc(cc1)C[C@H]1c3cc(c(OC)cc3CCN1C)Oc1c(OC)c(OC)cc3c1[C@@H](C2)N(C)CC3	2.24µM	?
COc1ccc(-n2c(CNC(=O)c3c(-c4ccccc4)noc3C)nnc2SC)cc1	-	-
CC[C@H](O)C(C[C@H](C)N(C)C)(c1ccccc1)c1ccccc1	18µM	?
CC(CCN1CCCc2nc(C)c(C)cc21)=NO[C@H](C)CN1CCCc2nc(C)c(C)cc21	-[8.59 µM]	-[8.59 µM]
COC(=O)[C@H](Cc1ccccc1)NC(=O)O[C@@H]1C(=O)c2ccc(OC)cc2O[C@H]1c1ccc2c(c1)OCO2	-	-
COc1cc2c(C=O)c3c4c(cc(OC)c(OC)c4c2cc1OC)CCN3C	?	16µM
CCN(CC)CCOc1ccc(Cc2ccccc2)cc1	10µM	-
Nc1cccc2c(=O)[nH]ccc12	-	-
SMILES	MARV entry inh	LASV entry inh
COC(=O)[C@H]1Cc2c([nH]c3ccccc23)CN1C(=O)COc1ccc2c(C)cc(=O)oc2c1	-	-
CCCCCCCC(=O)OCC(O)CO (stereo unspecified)	-	-
CN(C)Cc1ccccc1-c1ccc2ncnc(NCc3ccccc3)c2c1	?	-
COc1cccc([C@@H]2Oc3ccc(Br)cc3C(=O)[C@@H]2OC(=O)Nc2cc(OC)c(OC)c(OC)c2)c1	-[8.59 µM]	-[8.59 µM]
Clc1ccc2c(c1)CCc1cccnc1C2=C1CCNCC1	10µM	25µM
NCCCCCCNS(=O)(=O)c1cccc2ccccc12	-	?

Compound activity deposited in PubChem by National Center for Advancing Translational Sciences (NCATS).
